# Source: PubChem BioAssay
# Active and inactive are the calls of the source. Unless noted, no stated cut-off is given here; in the data, active means inhibition above about 80%; inactive means the rest.
# Experiments:
# [1] = sensitizers of A549 cells to miR-34 induction, primary screen, imaging, A549 dox-inducible miR-34, nuclei and caspase counts (AID 1347080;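 active means compounds whose cell count with miR-34 switched on is under 0.7 times the count with it off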); details: A549 miR-34 inducible, Hoechst nuclei count, 48 h
# [2] = survival rescue of mitochondrial mutant cells in low glucose, primary screen, MELAS cybrids, Rieske KO mouse fibroblasts, CellTiter-Glo (AID 1508586;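 active means mean z-score across replicates of 1.96 or higher in either the MELAS or the Rieske mutant cell line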;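 further: z relative to plate mean and SD of compound and empty wells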)
# [3] = LFS_MB_P medulloblastoma growth inhibition, cell-based, chromothripsis tumors, cisplatin or BGB combos (AID 1671449); details: LFS_MB_P medulloblastoma cells;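 further: cells exposed for 96 hours; 0% = vehicle DMSO and 100% = killing by high DMSO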
# [4] = HDN33 neuroblastoma growth inhibition, cell-based, chromothripsis tumors, cisplatin or BGB combos (AID 1671450); details: HDN33 neuroblastoma cells, stronger effect = higher value;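 further: cells exposed to compound for four days; 0% = vehicle DMSO and 100% = cell killing by high DMSO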
# [5] = ICB984 medulloblastoma cell growth inhibition, synergistic combos for chromothripsis tumors, cisplatin or BGB combos (AID 1671451; call rule not given here;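 further: cells exposed for 96 hours before readout; 0% = vehicle DMSO and 100% = killing by high DMSO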); details: ICB984 medulloblastoma cells, drug combinations, stronger effect = higher value
# [6] = LFS_MB_1R medulloblastoma cell growth inhibition, synergistic combos for chromothripsis tumors, cisplatin or BGB combos (AID 1671452); details: LFS_MB_1R medulloblastoma cells, stronger effect = higher value;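 further: cells exposed for 96 hours before readout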
# [7] = HTB85 osteosarcoma cell growth inhibition, synergistic combos for chromothripsis tumors, BGB or cisplatin IC20 combos (AID 1671453); details: HTB85 osteosarcoma cells, drug combinations, stronger effect = higher value;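 further: cells exposed for 96 hours before readout; 0% = vehicle DMSO and 100% = high DMSO killing control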
# [8] = CRL2098 osteosarcoma cell growth inhibition, synergistic combos for chromothripsis tumors, BGB or cisplatin IC20 combos (AID 1671454); details: CRL2098 osteosarcoma cells, drug combinations, stronger effect = higher value;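 further: cells exposed for 96 h before readout; 0% = vehicle DMSO and 100% = killing by high DMSO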
# [9] = HD-MB03 medulloblastoma cell growth inhibition, synergistic combos for chromothripsis tumors, BGB or cisplatin IC20 combos (AID 1671455; in the data active means inhibition above about 83%;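 further: 0% = vehicle DMSO and 100% = high DMSO as cytotoxic control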); details: HD-MB03 medulloblastoma cells, stronger effect = higher value
# [10] = UWB1.289 ovarian carcinoma cell growth inhibition, synergistic combos for chromothripsis tumors, BGB or cisplatin combos (AID 1671456); details: UWB1.289 ovarian carcinoma cells, stronger effect = higher value;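 further: cells exposed to compound for four days; 0% = vehicle DMSO and 100% = killing by high DMSO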
# [11] = LFS_MB_2R medulloblastoma cell growth inhibition, synergistic combos for chromothripsis tumors, cisplatin combos (AID 1671457); details: LFS_MB_2R medulloblastoma cells, stronger effect = higher value;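 further: cells exposed to compound for four days before readout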
# [12] = MDA-MB-436 breast carcinoma cell growth inhibition, synergistic combos for chromothripsis tumors, BGB or cisplatin combos (AID 1671458; call rule not given here;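 further: cells exposed for 96 hours; 0% = vehicle DMSO and 100% = killing by high DMSO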); details: MDA-MB-436 breast carcinoma growth inhibition, drug combinations, stronger effect = higher value
# [13] = UWB1.289_BRCA1 ovarian cancer growth, cell-based, BGB or cisplatin combinations (AID 1671459); details: UWB1.289 BRCA1 ovarian carcinoma, drug combinations, stronger effect = higher value
# [14] = human astrocyte viability loss, single and combined drugs, cytotoxicity control for chromothriptic childhood tumor combination screen, cell-based, BGB or cisplatin IC20 combos (AID 1671460); details: Human astrocytes, drug combinations, stronger effect = higher value;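 further: cells exposed to compounds for 96 hours before viability readout; 0% = vehicle and 100% = killing control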
# [15] = growth inhibition of BT084 medulloblastoma cells, cell-based, ICGC_MB145, cisplatin and BGB IC40 combos (AID 1671461); details: drug combinations, stronger effect = higher value;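 further: cells exposed to drugs for 96 hours; 0% = vehicle DMSO and 100% = high DMSO full killing control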
# [16] = growth inhibition of RCMB18 medulloblastoma cells, cell-based, cisplatin and BGB IC40 combos (AID 1671462); details: stronger effect = higher value;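 further: cells exposed to compound for four days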
# [17] = growth inhibition of CRL1545 osteosarcoma cells, cell-based, cisplatin and BGB IC20 combos (AID 1671464); details: stronger effect = higher value;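 further: cells exposed to compound for 96 hours before readout; 0% = vehicle DMSO and 100% = high DMSO killing control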
# [18] = hESC survival regulators, cell-based (AID 493140; call rule not given here;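 further: cells exposed to compounds for four days before counting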); details: human embryonic stem cell survival screen; stronger effect = higher value
# [19] = liver-stage malaria parasite growth inhibition, primary screen, cell-based, HepG2, luciferase luminescence, HepG2 viability (AID 624349; in the data active means parasite load remaining mostly below about 12%, no sharp cut-off; inactive means mostly above about 10%;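 further: 100% = mean of DMSO negative control wells on the same plate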); details: P. berghei liver stage in HepG2, luciferase luminescence, concentration not given here; parasite load remaining: stronger effect = lower value; viability: measured here: HepG2 viability without parasites
# [20] = stronger effect = lower value, cell number ratio, induced over uninduced
# [21] = measured here: relative caspase fold change +Dox/-Dox
# [22] = measured here: total cells with miR-34 induction, stronger effect = lower value
# [23] = measured here: total cells without miR-34 induction
# [24] = MELAS cybrid survival, CellTiter-Glo 48 h, stronger effect = higher value
# [25] = Rieske KO mouse fibroblast survival, CellTiter-Glo 72 h
# [26] = measured here: combination with BGB IC40, at 0.05 µM
# [27] = measured here: with BGB IC20 combination, at 0.5 µM
# [28] = measured here: with cisplatin IC20 combination, at 0.5 µM
# [29] = measured here: combination with cisplatin, at 0.5 µM
# [30] = measured here: combination with cisplatin, at 5 µM
compound,measurement,setting,value
CC(C=CC(=O)NO)=CC(C)C(=O)c1ccc(N(C)C)cc1 (centres undefined),fold change,[1]; [20],0.905 (inactive)
same,fold change,[1]; [21],0.765
same,cell count,[1]; [22],830
same,cell count,[1]; [23],918
same,z-score,[2]; [24],-0.131 (inactive)
same,z-score,[2]; [25],-2.46
same,inhibition,"[3]; at 0.5 µM, stronger effect = higher value",124% (active)
same,inhibition,"[3]; measured here: combination with BGB IC20, at 0.005 µM",-30%
same,inhibition,"[3]; measured here: combination with BGB IC40, at 0.005 µM",-20.9%
same,inhibition,[3]; [26],-37.3%
same,inhibition,"[3]; measured here: combination with cisplatin, at 0.5 µM, stronger effect = higher value",130%
same,inhibition,"[3]; measured here: combination with cisplatin, at 5 µM, stronger effect = higher value",120%
same,inhibition,"[4]; BGB combo, at 5 µM",99.8%
same,inhibition,[4]; at 0.5 µM,92.3% (active)
same,inhibition,"[4]; cisplatin combo, at 5 µM",99.9%
same,inhibition,[4]; [27],85.6%
same,inhibition,[4]; [28],98.3%
same,inhibition,"[4]; single agent, at 5 µM",99.9%
same,inhibition,"[5]; BGB IC20 combo, at 0.005 µM",83.1%
same,inhibition,"[5]; BGB IC40 combo, at 0.005 µM",90.3%
same,inhibition,"[5]; BGB IC40 combo, at 0.05 µM",97.7%
same,inhibition,[5]; at 0.5 µM,-36.8% (inactive)
same,inhibition,"[5]; cisplatin combo, at 0.05 µM",97.7%
same,inhibition,"[5]; cisplatin combo, at 0.5 µM",-29%
same,inhibition,"[5]; cisplatin combo, at 5 µM",-20.2%
same,inhibition,"[5]; measured here: 5 uM single agent, at 5 µM",-13.2%
same,inhibition,[6]; at 0.5 µM,87.3% (active)
same,inhibition,[6]; [26],4.15%
same,inhibition,[6]; [29],99.9%
same,inhibition,[6]; [30],98.9%
same,inhibition,[7]; at 0.5 µM,98.7% (active)
same,inhibition,"[7]; measured here: with BGB IC20, at 0.5 µM",97.4%
same,inhibition,"[7]; measured here: with BGB IC20, at 5 µM",99.9%
same,inhibition,"[7]; measured here: with cisplatin IC20, at 0.5 µM",99.9%
same,inhibition,"[7]; measured here: with cisplatin IC20, at 5 µM",100%
same,inhibition,"[7]; single agent, at 5 µM",99.9%
same,inhibition,[8]; at 0.5 µM,70.4% (inactive)
same,inhibition,"[8]; measured here: combination with BGB at IC20, at 0.5 µM",75.9%
same,inhibition,"[8]; measured here: combination with cisplatin at IC20, at 0.5 µM",61.3%
same,inhibition,[9]; at 0.5 µM,89% (active)
same,inhibition,"[9]; measured here: combo with BGB at IC20, at 0.5 µM",79.1%
same,inhibition,"[9]; measured here: combo with cisplatin at IC20, at 0.5 µM",99.7%
same,inhibition,[10]; at 0.5 µM,67.5% (inactive)
same,inhibition,"[10]; measured here: inhibition with BGB combination, at 0.05 µM",-6.23%
same,inhibition,"[10]; measured here: inhibition with cisplatin combination, at 0.05 µM",29.6%
same,inhibition,[11]; at 0.5 µM,78.3% (inactive)
same,inhibition,[11]; [29],92.3%
same,inhibition,[11]; [30],103%
same,inhibition,[12]; at 0.5 µM,53.4% (inactive)
same,inhibition,"[12]; measured here: BGB combination, at 0.5 µM",39%
same,inhibition,"[12]; measured here: BGB combination, at 5 µM",63.1%
same,inhibition,"[12]; measured here: cisplatin combination, at 0.5 µM",54.4%
same,inhibition,"[12]; measured here: cisplatin combination, at 5 µM",81.3%
same,inhibition,"[13]; BGB combination, concentration series, at 5 µM",116%
same,inhibition,[13]; at 0.5 µM,68.2% (inactive)
same,inhibition,"[13]; cisplatin combination, concentration series, at 5 µM",131%
same,inhibition,[14]; at 0.5 µM,97% (active)
same,inhibition,"[14]; measured here: combo with BGB IC20, at 0.5 µM",96.5%
same,inhibition,"[14]; measured here: combo with cisplatin IC20, at 0.5 µM",96%
same,inhibition,[15]; at 0.5 µM,86.5% (active)
same,inhibition,"[15]; cisplatin combination, at 0.5 µM",101%
same,inhibition,"[15]; cisplatin combination, at 5 µM",104%
same,inhibition,"[15]; measured here: BGB IC40 combination 0.05 uM, at 0.05 µM",36.8%
same,inhibition,"[15]; single agent, at 5 µM",106%
same,inhibition,[16]; at 0.5 µM,83.6% (active)
same,inhibition,"[16]; cisplatin combo, at 5 µM",98.1%
same,inhibition,"[16]; measured here: BGB IC40 combination, at 0.05 µM",13.5%
same,inhibition,[16]; [29],87.1%
same,inhibition,"[16]; single agent, at 5 µM",98.2%
same,inhibition,[17]; at 0.5 µM,88.1% (active)
same,inhibition,[17]; [27],86.4%
same,inhibition,[17]; [28],88.7%
same,inhibition,"[17]; single agent, at 0.05 µM",54.1%
same,inhibition,"[17]; single agent, at 5 µM",87.3%
O=C1OC(C(O)CO)C(O)=C1O (centres undefined),fold change,[1]; [20],1.03 (inactive)
same,fold change,[1]; [21],1.05
same,cell count,[1]; [22],8100
same,cell count,[1]; [23],7850
same,z-score,[2]; [24],0.0982 (inactive)
same,z-score,[2]; [25],-0.298
Cc1onc(-c2c(F)cccc2Cl)c1C(=O)N[C@@H]1C(=O)N2C(C(=O)O)C(C)(C)S[C@H]12 (some centres undefined),survival,[18],15.2 (inactive)
same,parasite load remaining,[19],131% (inactive)
same,viability,[19],74.7%
same,fold change,[1]; [20],0.98 (inactive)
same,fold change,[1]; [21],0.516
same,cell count,[1]; [22],9050
same,cell count,[1]; [23],9240
same,z-score,[2]; [24],0.325 (inactive)
same,z-score,[2]; [25],0.193
